Reference: PubChem BioAssay AID488900 (National Center for Advancing Translational Sciences (NCATS), 2010)
Records with an inconclusive call do not appear. Calls of active or inactive are those of the source. Calls come from the whole dose curve; as a rule, active = well fitted curve in the direction sought with a large enough effect; inconclusive = small, poorly fitted or top-dose-only effect, or effect the other way, or another doubt; inactive = no such curve, though single readings can be large or run the other way.

Assay: Secondary Assay for lipid storage modulators: Hela cell LDSA assay for probe SAR
Details: HeLa lipid droplet accumulation, BODIPY 493/503 cytometry, oleate-fed; series mostly up to 46.1 µM; activity change, negative = less lipid storage: at the top concentration
Description: NIH Molecular Libraries Probe Production Centers Network [MLPCN] NIH Chemical Genomics Center [NCGC] MLPCN Grant: 1 R03 MH085686-01 Assay Submitter (PI): Beller, Mathias; Max-Planck-Institut fur Biophysikalische Chemie NCGC Assay Overview: Storing lipids as a reservoir for energy or the anabolism of elementary metabolites is a common feature of probably all cells and is conserved from bacteria to humans. The universal cellular lipid storage organelle is the so-called lipid storage droplet (LD). Although ubiquitous, LDs share a simple structure composed of a hydrophobic core that harbors the storage lipids, which is shielded by a droplet-specific phospholipid monolayer to which proteins are attached. The current model of LD biogenesis involves an incorporation of the lipid core into the membrane leaflets of the endoplasmic reticulum (ER) followed by a subsequent budding-like maturation of a LD, which ultimately pinches off. Once released, LD volume can increase by localized lipogenesis or fusion of existing droplet. Storage lipids are re-mobilized enzymatically by lipase activity. Lipase regulation in the adipocyte is heavily studied and involves multiple components including catecholamine signaling, the LD-associated proteins Perilipin and comparative gene identification (CGI-58) and at least two lipases named hormone sensitive lipase (HSL) and adipocyte triglyceride lipase (ATGL). LD regulation outside of the adipocyte is poorly understood and only few components are known. However, there is an urgent need to learn more about ectopic fat depots as mislocalized storage of lipids, for example in the liver or muscle, is an eminent health problem associated with insulin resistance or the metabolic syndrome.
NCGC Assay Protocol Summary: The assay was performed with Hela cells, using an oleic acid feeding protocol similar to the S3 assay. We dispensed 4 uL of cells to give 700 cells/well into Greiner bio-one 1,536-well plates (black walled, clear bottom). Triacsin C (Sigma-Aldrich T-4540), an inhibitor of long-chain fatty acyl CoA synthetase that blocks synthesis of triglycerides, was used as a positive control for lipid under-storage using a final concentration of 20 uM. The orexin antagonist, SB408124 - previously identified to stimulate lipid over-storage, was used as a positive control for lipid over-storage using a final concentration of 20 uM. A total of 23 nL of compound solution of different concentrations were transferred to the assay plates using a Kalypsys pin tool equipped with a 1,536-pin array containing 10-nL slotted pins (FP1S10, 0.457-mm diameter, 50.8 mm long; V&P Scientific). One microliter of oleic acid was added (400 uM final concentration), and the plate was lidded with stainless steel rubber gasket lined lids containing pinholes. After 18-24 h incubation at […] and 95% humidity, 4 uL of the dyes BODIPY 493/503 (Molecular Probes) and the Cell Tracker Red CMTPX dye (Molecular Probes) were added to the wells to stain lipid droplets and enumerate cell number, respectively. Fluorescence was detected by excitation of the fluorophores with a 488-nm laser on an Acumen Explorer (TTP Lab Tech). The total intensity in channel 2 (500-530 nm) reflected lipid droplet accumulation. Cells were detected using channel 3 (575-640 nm) with 5-um width and 100-um depth filters. The ratio of the number of objects in PMT channel 2 over the number of objects in PMT channel 3 was also calculated. Percent activity was computed relative to an internal control (100% inhibited lipid droplet deposition due to the presence of 20 uM Triacsin C), which was added to 32 wells/plate.

| SMILES | activity change, negative = less lipid storage | Potency |
| --- | --- | --- |
| O=C(NC1CCCCC1)NC1(C(=O)N2CCCC2)CCCCC1 | 0% (inactive) | – |
| COc1ccc(-c2cnc(SCC(=O)Nc3nccs3)n2Cc2ccccc2)cc1 | 0% (inactive) | – |
| CCOC(=O)C1CCN(C(=O)C2(NC(=O)NCc3ccccc3)CCCCC2)CC1 | 41.3% (inactive) | – |
| O=C(NC1CCCc2c1cnn2-c1cc(F)cc(F)c1)c1cccc2nccnc12 (stereo not given) | – | 8.65 µM (active) |
| COc1ccc(-c2cnc(SCC(=O)Nc3nc(C)cs3)n2Cc2ccco2)cc1 | 0% [at 30.7 µM] (inactive) | – |
| O=C(NC1CCCc2c1cnn2-c1ccc(F)cc1F)c1ccccc1 (stereo not given) | -2.47% (inactive) | – |
| CN(C)CC(=O)NC1CCCc2c1cnn2-c1ccc(F)cc1F (stereo not given) | 21% (inactive) | – |
| COc1ccc(CCNC(=O)c2cc3sccc3n2Cc2ccccc2)cc1OC | 0% (inactive) | – |
| O=C(Cc1ccccc1)NC1CCCc2c1cnn2-c1ccc(F)cc1F (stereo not given) | -75% (inactive) | – |
| CCOc1ccc(CCNC(=O)c2cc3sccc3[nH]2)cc1OCC | 8.64% (inactive) | – |
| O=C(NC1CCCc2c1cnn2-c1ccc(F)cc1F)c1ccn[nH]1 (stereo not given) | 24.7% (inactive) | – |
| COc1ccc(CCNC(=O)c2cc3sccc3n2Cc2ccc(Cl)cc2)cc1OC | 0% [at 30.7 µM] (inactive) | – |
| O=C(NC1CCCc2c1cnn2-c1ccc(F)cc1F)C1CCCCN1 (stereo not given) | -20.7% (inactive) | – |
| Cc1ccc(-c2cnc(SCC(=O)Nc3nc(C)cs3)n2Cc2ccco2)cc1 | 0% (inactive) | – |
| CCOc1ccc(CCNC(=O)c2cc3sc(CC)cc3n2C)cc1OCC | – | 0.217 µM (active) |
